According to PubChem BioAssay AID1159580 (chemical genetic matrix, 2015):
In all, about 5,500 compounds went through this assay and about 2,000 (36%) were called active. About 18% were inconclusive and are not listed. Cut-off read from the data, not from the text of the source: active = normalized growth mostly below about 0.91 (no sharp cut-off); inconclusive = no clear call, values can overlap the other calls; inactive = mostly above about 0.92. This is one part of the list.

Experiment: chemical genetic growth profiling, strain panel (AID 1159580);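 note: tested at 20 µM; growth read once vehicle control cultures reached saturation at 30 °C; 1 = growth at the plate median or of vehicle wells; lower values mean less growth of the strain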
Settings: S. cerevisiae deletion strains, growth OD
[1] = locus YAL040C, strain CLN3, hits give low values
[2] = locus YCL061C, strain MRC1 (second series), hits give low values
[3] = locus YDR150W, strain NUM1, hits give low values
[4] = locus YDR363W, strain ESC2, hits give low values
[5] = locus YER002W, strain NOP16, hits give low values
[6] = locus YJR075W, strain HOC1, hits give low values
[7] = locus YMR263W, strain SAP30, hits give low values
[8] = locus YMR307W, strain GAS1, hits give low values
[9] = locus YNL153C, strain GIM3, hits give low values
[10] = locus YNL175C, strain NOP13, hits give low values
[11] = locus YNL197C, strain WHI3, hits give low values
[12] = locus YNL224C, strain SQS1, hits give low values
[13] = locus YOR083W, strain WHI5 (second series), hits give low values
[14] = locus YAL013W, strain DEP1, hits give low values
[15] = locus YNL322C, strain KRE1, hits give low values
[16] = locus YPL241C, strain CIN2, hits give low values
[17] = locus YBR229C, strain ROT2, hits give low values
[18] = locus YDL101C, strain DUN1, hits give low values
[19] = locus YDL134C, strain PPH21, hits give low values
[20] = locus YEL061C, strain CIN8, hits give low values
[21] = locus YGR078C, strain PAC10, hits give low values
[22] = locus YHR030C, strain SLT2, hits give low values
[23] = locus YHR087W, strain rtc3, hits give low values
[24] = locus YJR043C, strain POL32, hits give low values
[25] = locus YLR039C, strain RIC1, hits give low values
[26] = locus YLR058C, strain SHM2 (second series), hits give low values
[27] = locus YLR085C, strain ARP6, hits give low values
[28] = locus YLR262C, strain YPT6, hits give low values
[29] = locus YML094W, strain GIM5, hits give low values
[30] = locus YMR219W, strain ESC1, hits give low values
[31] = locus YNL298W, strain CLA4 (second series), hits give low values
[32] = locus YNR030W, strain Alg12, hits give low values
[33] = locus YOL006C, strain TOP1, hits give low values
[34] = locus YPL055C, strain LGE1, hits give low values
[35] = locus YPR135W, strain CTF4, hits give low values
[36] = locus YJL187C, strain SWE1, hits give low values

Measured: normalized growth

O=c1oc(Cl)c(Cl)c2ccccc12
inactive: [1] 1.03 | [2] 1 | [3] 0.991 | [4] 1 | [5] 1.02 | locus YGR229C, strain SMI1, hits give low values 0.968 | [6] 0.998 | [7] 1 | [8] 1 | [10] 1.01 | [11] 1.02 | [12] 0.923 | [13] 0.915
active: [9] 0.798

NC(=S)c1ccc[n+]([C@@H]2O[C@@H](COP(=O)([O-])OP(=O)(O)OC[C@H]3O[C@@H](n4cnc5c(N)ncnc54)C(OP(=O)(O)O)[C@H]3O)C(O)C2O)c1 (some centres not stated)
inactive: [14] 1.02 | [1] 1.03 | [2] 1.01 | [4] 1 | [5] 0.999 | [7] 0.995 | [8] 1 | [10] 1 | [11] 1.03 | [12] 1 | [15] 1.02 | [13] 0.998 | [16] 1.01

Cc1ccc(S(=O)(=O)Oc2ccc(CC#N)cc2)cc1
inactive: [14] 0.998 | [17] 0.963 | [18] 1.02 | [19] 0.978 | [3] 0.995 | [20] 0.976 | [21] 1.01 | [22] 0.974 | [23] 0.953 | [24] 1.01 | [6] 0.993 | locus YKL190W, strain CNB1, hits give low values 0.945 | [25] 0.865 | [26] 0.977 | [27] 0.929 | [28] 0.845 | [29] 0.956 | [30] 0.989 | [7] 0.995 | locus YNL128W, strain TEP1, hits give low values 0.995 | [9] 1.01 | [31] 0.977 | [15] 0.978 | [32] 0.969 | [33] 0.971 | [34] 0.958 | [16] 0.979 | [35] 0.863

Cc1ccc(S(=O)(=O)Oc2cc(=O)n(C)c3ccccc23)cc1
inactive: [14] 0.95 | [17] 0.967 | [18] 0.967 | [19] 0.945 | [3] 0.918 | [20] 0.972 | [21] 0.955 | [22] 0.791 | [23] 0.961 | [24] 0.961 | [6] 0.96 | [25] 0.971 | [26] 0.952 | [27] 0.838 | [28] 0.918 | [29] 0.952 | [30] 0.963 | [7] 0.903 | [9] 0.954 | [31] 0.916 | [15] 0.977 | [32] 0.909 | [33] 0.808 | [34] 0.898 | [16] 0.873 | [35] 0.666
active: [36] 0.861 | [8] 0.622

OC[C@@H](O)C(O[C@@H]1O[C@H](CO)[C@H](O)[C@H](O)[C@H]1O)[C@H](O)[C@@H](O)CO (some centres not stated)
inactive: locus YAL021C, strain ccr4, hits give low values 0.969 | locus YAL026C, strain drs2, hits give low values 0.99 | locus YAL030W, strain snc1, hits give low values 0.986 | locus YBL061C, strain skt5, hits give low values 0.993 | locus YBR009C, strain hhf1, hits give low values 0.991 | locus YBR023C, strain chs3, hits give low values 0.984 | locus YBR171W, strain sec66, hits give low values 0.98 | locus YBR279W, strain paf1, hits give low values 0.981 | locus YCL011C, strain gbp2, hits give low values 0.995 | locus YCL016C, strain dcc1, hits give low values 0.983 | locus YCL061C, strain MRC1, hits give low values 0.994 | locus YCL069W, strain vba3, hits give low values 0.99 | locus YCR088W, strain abp1, hits give low values 0.98 | locus YDL005C, strain med2, hits give low values 0.979 | locus YDL040C, strain nat1, hits give low values 0.988 | locus YDR001C, strain nth1, hits give low values 0.99 | locus YDR069C, strain doa4, hits give low values 0.981 | locus YDR137W, strain rgp1, hits give low values 1 | locus YDR159W, strain sac3, hits give low values 0.982 | locus YDR195W, strain ref2 0.963 | locus YDR297W, strain sur2, hits give low values 0.987 | locus YDR334W, strain swr1, hits give low values 0.98 | locus YDR335W, strain msn5, hits give low values 0.987 | locus YDR392W, strain spt3, hits give low values 0.992 | locus YEL003W, strain gim4, hits give low values 1.01 | locus YEL037C, strain rad23, hits give low values 0.991 | locus YEL061C, strain CIN8 (second series), hits give low values 0.995 | locus YER015W, strain faa2, hits give low values 0.991 | locus YER016W, strain bim1, hits give low values 0.988 | locus YER111C, strain swi4, hits give low values 0.996 | locus YER155C, strain BEM2 (second series), hits give low values 0.976 | locus YFR010W, strain ubp6, hits give low values 0.975 | locus YGL167C, strain pmr1, hits give low values 0.986 | locus YGL173C, strain kem1, hits give low values 0.981 | locus YGL227W, strain vid30, hits give low values 0.99 | locus YGL240W, strain doc1, hits give low values 0.999 | locus YGL253W, strain hxk2, hits give low values 0.989 | locus YHR013C, strain ard1, hits give low values 0.989 | locus YHR027C, strain rpn1, hits give low values 1 | [22] 0.976 | locus YHR079C, strain IRE1, hits give low values 0.974 | locus YHR142W, strain chs7, hits give low values 0.983 | locus YJL092W, strain hpr5, hits give low values 0.989 | locus YJL095W, strain BCK1 (second series), hits give low values 0.98 | locus YJL095W, strain BCK1, hits give low values 1.03 | locus YJL115W, strain asf1, hits give low values 0.978 | locus YJL129C, strain trk1, hits give low values 0.985 | locus YJL154C, strain vps35, hits give low values 0.991 | locus YJL164C, strain tpk1, hits give low values 0.996 | locus YJL166W, strain qcr8, hits give low values 0.987 | [36] 0.991 | locus YJR066W, strain TOR1, hits give low values 0.926 | locus YKL160W, strain elf1, hits give low values 0.991 | locus YKR026C, strain gcn3, hits give low values 0.985 | locus YKR091W, strain srl3, hits give low values 0.983 | locus YLL001W, strain dnm1, hits give low values 1 | locus YLL026W, hits give low values 0.989 | locus YLL041C, strain sdh2, hits give low values 0.992 | locus YLR027C, strain aat2, hits give low values 0.991 | locus YLR113W, strain HOG1, hits give low values 1.04 | locus YLR221C, strain rsa3, hits give low values 0.994 | locus YLR258W, strain gsy2, hits give low values 0.989 | locus YLR262C, strain YPT6 (second series), hits give low values 1 | locus YLR320W, strain mms22, hits give low values 0.98 | locus YLR342W, strain FKS1, hits give low values 0.987 | locus YLR357W, strain rsc2, hits give low values 0.959 | locus YLR370C, strain arc18, hits give low values 0.994 | locus YLR384C, strain iki3, hits give low values 0.983 | locus YML120C, strain ndi1, hits give low values 0.995 | locus YMR058W, strain fet3, hits give low values 0.99 | locus YMR125W, strain sto1, hits give low values 0.981 | locus YMR129W, hits give low values 0.995 | locus YMR205C, strain PFK2, hits give low values 0.994 | locus YMR231W, strain pep5, hits give low values 0.967 | locus YNL071W, strain lat1, hits give low values 0.985 | locus YNL183C, strain NPR1, hits give low values 0.934 | locus YNL209W, strain ssb2, hits give low values 1.01 | locus YNL248C, strain rpa49, hits give low values 0.991 | locus YNL322C, strain KRE1 (second series), hits give low values 0.986 | locus YNR049C, strain mso1, hits give low values 0.981 | locus YOR001W, strain rrp6, hits give low values 0.989 | locus YOR070C, strain gyp1, hits give low values 0.996 | locus YOR080W, strain dia2, hits give low values 0.981 | locus YOR083W, strain WHI5, hits give low values 0.986 | locus YOR106W, strain vam3, hits give low values 0.988 | locus YOR231W, strain MKK1, hits give low values 0.976 | locus YOR265W, strain rbl2, hits give low values 1 | locus YOR270C, strain vph1, hits give low values 1.01 | locus YOR290C, strain snf2, hits give low values 0.998 | locus YPL051W, strain arl3, hits give low values 1.01 | locus YPL078C, strain atp4, hits give low values 0.997 | locus YPL106C, strain sse1, hits give low values 0.969 | locus YPL240C, strain hsp82, hits give low values 0.988 | locus YPL256C, strain CLN2, hits give low values 0.986
